# Rows were chosen to be rich in hits. Some 3.3% of all compounds tested hit in one or more screens of this group.
# UBC13 inh = blocks human UBC13 polyubiquitin chain formation. inhibition, % at 20 µM. AID 485273. 330,000 tested, 0.47% active. TR-FRET. P61088; in the data active = inhibition above about 45%, passing the limit was not always enough
# HGIII-sPLA2 inh = Blocks human group III sPLA2 activity. 370,000 tested, 0.56% active. Q9NZ20. QFRET BODIPY PC-A2 liposome hydrolysis, fluorescence. AID 743126. inhibition, % at 12.2 µM;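 active = inhibition above mean plus 3 SD of compounds lying within the high and low control bounds, cut at about 19% in these data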;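 also: 0% = median of test compound wells and 100% = no enzyme DMSO wells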
# Target sequence (Q9NZ20 whole entry, looked up): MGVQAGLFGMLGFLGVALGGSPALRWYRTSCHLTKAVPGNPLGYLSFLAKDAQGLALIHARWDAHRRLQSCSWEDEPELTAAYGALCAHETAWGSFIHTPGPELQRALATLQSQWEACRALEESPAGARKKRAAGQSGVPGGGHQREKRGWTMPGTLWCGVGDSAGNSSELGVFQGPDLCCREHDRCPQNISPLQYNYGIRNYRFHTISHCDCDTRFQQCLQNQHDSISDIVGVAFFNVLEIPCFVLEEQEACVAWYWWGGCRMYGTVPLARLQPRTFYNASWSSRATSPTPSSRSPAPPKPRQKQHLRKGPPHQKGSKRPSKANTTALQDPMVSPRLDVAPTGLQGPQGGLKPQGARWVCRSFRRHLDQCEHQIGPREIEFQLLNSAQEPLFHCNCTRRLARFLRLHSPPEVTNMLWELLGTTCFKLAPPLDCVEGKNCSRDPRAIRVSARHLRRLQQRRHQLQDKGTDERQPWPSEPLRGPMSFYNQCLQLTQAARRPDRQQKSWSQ
# SUMO HTRF inh = inhibitors of human SUMOylation (UBC9). inhibition, % at 35 µM. P63279. 290,000 tested, 0.36% active. HTRF SUMOylation assay, SAE1/SAE2 + UBC9, in vitro. AID 2006; in the data active = inhibition above about 50%, passing the limit was not always enough
# GRIN3A LBD mod = modulates the human NR3A ligand-binding domain. NR3A LBD differential scanning fluorimetry, Tm shift; 0% = protein alone, 100% = glycine-bound protein. 340,000 tested, 2.5% active. Tm shift relative to glycine control, % at 25 µM;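 active = melting temperature shift of at least 10% of the positive control shift, at one fixed dose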
# * = called active by the depositor; . = no result given.
SMILES,UBC13 inh,HGIII-sPLA2 inh,SUMO HTRF inh,GRIN3A LBD mod
COc1ccc(/C=C2/SC(=S)N(CCCC(=O)Nc3cccc(O)c3)C2=O)cc1,-11,-18,-28,12*
COc1ccc(NC(=O)CN(C)C(=O)CN2C(=O)NC3(CCCCC3)C2=O)cc1,3,3,.,1
COc1ccc2ccccc2c1/C=N/NC(=O)c1nnn(-c2nonc2N)c1CN(C)C,-7,9,-8,0
COC(=O)[C@]12C[C@H](CC(=O)NCC34CC5CC(CC(C5)C3)C4)C(=O)N(Cc3ccccc3)C1=C[C@H](COCc1ccccc1)O[C@@H]2C,.,-19,.,.
COc1cc(/C=C2\SC(=S)N(CC(=O)Nc3ccc(O)cc3)C2=O)cc(OC)c1OC,.,-14,28,13*
Cc1ccc(-c2cccc3[nH]cc(C)c23)s1,.,-6,.,.
Cc1ccc2c(Cl)cc(Cl)c(OCC(=O)NC(=O)NCc3ccco3)c2n1,0,1,12,3
COc1ccc(CSc2nnc(SCC(=O)Nc3ccc4c(c3)OCO4)s2)cc1,.,-22,.,.
COCCN(C(=O)COC(=O)c1ccccc1Cc1ccccc1)c1c(N)n(Cc2ccccc2)c(=O)[nH]c1=O,-3,-22,.,0
Cn1c(SCC(=O)Nc2ccccc2-c2ccccc2)nnc1-c1cnccn1,.,7,.,.
CN(CC(=O)Nc1cccc(F)c1)C(=O)c1cn(-c2ccccc2)nc1-c1cccs1,2,-41,-6,23*
COC(=O)Cc1cn(-c2ncc(C(F)(F)F)cc2Cl)c2ccccc12,5,-7,0,1
CCOC(=O)[C@@]12CN(C(=O)OC(C)(C)C)CC=C1N(Cc1ccc(OC)cc1)C(=O)[C@H]2CC(=O)N1CCN(C(=O)c2ccco2)CC1,.,-4,.,.
CCOC(=O)Nc1cccnc1Sc1ccc(Cl)cc1,-6,2,.,0
CC(=O)O[C@@H]1[C@@H](O)[C@@H](O)[C@H](Oc2c(-c3ccc(O)cc3)oc3c(CC=C(C)C)c(O)cc(O)c3c2=O)O[C@H]1C,46*,.,.,3
COC(=O)[C@]12C[C@H](CC(=O)NCC34CC5CC(CC(C5)C3)C4)C(=O)N(Cc3ccc4c(c3)OCO4)C1=C[C@H](C(C)C)O[C@@H]2C1CC1,.,-10,.,.
Cc1ccc(NC(=O)c2cc3ccccc3cc2O)cc1,14,-67,19,22*
COC1=C[C@H](C(=O)NC2CCN(Cc3ccccc3)CC2)C(C)C(c2ccccc2)CC1=O (some centres not stated),.,-3,.,.
CC(C)C[C@H]1CNC(=S)N1CC1CCCN1C[C@H](Cc1ccccc1)N1C[C@H](Cc2ccc(O)cc2)N(CC2CCCCCC2)C1=S (some centres not stated),.,-7,.,29*
COc1ccc(-n2c(SCC(=O)Nc3ccc4c(c3)OCO4)nc3sc4c(c3c2=O)CCCC4)cc1,.,3,.,.
Cc1ccc(NC2=CC(=O)CC(c3ccc(Cl)cc3)C2)cc1 (configuration not stated),4,0,1,1
COc1cc2c(C)nc3c(c(C)nn3-c3ccccc3)c2cc1OC,38,-2,-15,-8
Nc1nc(Nc2cccc(F)c2)nc2ccccc12,4,-13,0,26*
COc1ccc(Cn2ccc3ccc(-c4ccc5ccn(C(=O)C6CCCCC6)c5c4)cc32)cc1,.,-4,.,.
CC(C(=O)N(C)C1CCS(=O)(=O)C1)N1C(=O)/C(=C/c2ccco2)SC1=S (configuration not stated),-11,-5,13,2
SMILES,UBC13 inh,HGIII-sPLA2 inh,SUMO HTRF inh,GRIN3A LBD mod
COc1ccc(N(C)S(=O)(=O)c2cccc(C(=O)Nc3ccc(-n4cnnn4)cc3)c2)cc1,9,-18,-1,26*
Cc1nnc2nc(-c3ccccc3)nc(-c3ccccc3)n12,21,11,24,12*
O=C(Nc1cc(S(=O)(=O)N2CCCCC2)ccc1O)c1ccccc1NS(=O)(=O)c1ccc(F)c(F)c1,-17,-47,18,28*
COC(=O)c1sc(NC(=O)CC(C)C)c(C(=O)OC)c1C,10,1,-6,21*
Cc1sc2ncnc(N/N=C/c3ccc(O)cc3)c2c1C,-5,-8,0,35*
O=C(CNS(=O)(=O)c1cccc2ccccc12)N1CCN(c2ncccn2)CC1,.,-1,.,.
Cc1cc(C)c2sc(NC(=O)c3ccc([N+](=O)[O-])o3)nc2c1,-42,9,9,15*
N#CC(C#N)=C1C=C2C=C(N3CCCCC3)CCC2CC1 (configuration not stated),.,.,-2,21*
CCC(c1ccccc1)c1nc(-c2cccnc2)no1 (configuration not stated),-9,-2,-6,12*
CC(=O)Nc1ccc(/C=N/Nc2nc3ccccc3s2)cc1,.,-21,25,16*
COc1ccc(NC(=O)c2cc(C)nc3ccccc23)cc1S(=O)(=O)Nc1ccccc1Cl,6,-8,-8,-14
COc1ccc2c(c1)Cc1sc(NC(=O)c3cccs3)nc1-2,-18,0,82,25*
Cc1cc(NC(=O)Nc2cccc(F)c2)n(-c2ccccc2)n1,.,12,.,.
O=C(Oc1ccc2ccccc2c1)c1ccccc1,-5,-2,-11,19*
Oc1nc(Nc2ccc(F)cc2)sc1/C=C1\C=Nc2ccccc21,-3,-41,9,34*
CN(Cc1ccccc1F)C(=O)C1C2C=CC3(CN(Cc4ccccc4)C(=O)C13)O2 (configuration not stated),.,2,.,.
COC(=O)[C@]12C[C@H](CC(=O)NCC34CC5CC(CC(C5)C3)C4)C(=O)N(Cc3cccc4ccccc34)C1=C[C@H](C1CCCC1)O[C@@H]2C,.,-4,.,.
Cc1ccc(NC(=O)c2ccc3c(c2)OCO3)cc1Cl,-10,-3,-19,17*
COc1ccccc1NC(=O)COc1ccc(/C=N/NC(=O)CSCc2cc(C)cc(C)c2)cc1,19,0,4,4
CCN(CC)C(=O)c1ccc2c(c1)NC(=O)C(C)(C)O2,.,8,.,.
O=C(NCCc1c[nH]c2ccccc12)OCc1cn(Cc2ccc(F)c(F)c2)nn1,.,-81,.,.
Brc1ccc(/C=N/Nc2nc3ccccc3o2)cc1,5,-16,17,28*
Nc1ccc(-c2nc3c(Cl)cc(N)cc3[nH]2)cc1,-42,4,36,10*
COc1ccc(CCNC(=O)/C(C#N)=C/c2ccc(OCC(=O)NCC3CCCO3)cc2)cc1OC (configuration not stated),-4,0,18,14*
CCCn1c(=O)c2ccccc2n2c(SCCOc3ccc(OC)cc3)nnc12,2,13,26,11*
O=S(=O)(c1ccc(NC(=S)NCCc2ccccc2)cc1)N1CCOCC1,-6,-24,-13,24*
COc1cc(NC(=O)C2CCCN(S(=O)(=O)c3ccccc3[N+](=O)[O-])C2)cc(OC)c1 (configuration not stated),.,-26,.,.
COC(=O)c1ccc(NC(=O)Nc2ccc([N+](=O)[O-])cc2)cc1,-8,-6,-13,34*
